RMI FANCM FP – blocks RMI1/RMI2 complex binding to FANCM MM2 peptide; Fluorescence polarization, RMI core complex with F-MM2 peptide; active compounds read low; FP signal (polarization) at 33 µM; 0.58% of 70,000 active; AID 1159607; in the data active = FP signal below about 40
Active calls of the source: *; ! = not confirmed by another sample. The full list was thinned out, with hits kept by preference.

SMILES	RMI FANCM FP
Nc1cc2c3c(c1)CCC(=O)N3CCC2	21*
Cc1ccc(=O)n(S(=O)(=O)c2ccc(F)cc2F)n1	54
CC(=O)N1CCc2c(sc(NC(=O)c3ccccc3S(C)(=O)=O)c2C(N)=O)C1	67
N#CC(=C(O)c1ccccc1Br)c1nc2ccccc2[nH]1	14*
O=c1cnnc(SCc2ccc(F)cc2)[nH]1	61
O=C(O)c1ccc2c(c1)OCCO2	53
Nc1c(C(=O)N2CCOCC2)sc(=S)n1-c1ccccc1F	64
FC(F)Oc1ccc(NC(=S)N2CCOCC2)cc1	58
O=C(O)CC1CCCCN1S(=O)(=O)c1ccccc1 (configuration not stated)	66
Cc1nc(-n2nc(-c3ccco3)cc2NC(=O)c2cc3ccccc3o2)[nH]c(=O)c1C	23*
CC(=O)Nc1cccc(NC(=O)C(=O)NC2CCCC2)c1	56
CCCN1CCCc2cc(CCNC(=O)COc3ccccc3F)ccc21	63
O=C(Nc1cc2c3c(c1)CC(=O)N3CCC2)c1cccc(C(F)(F)F)c1	54
CS(=O)(=O)N1CCC(C(=O)NCCn2ncc3c(N4CCOCC4)ncnc32)CC1	63
O=C(Cc1csc(SCc2ccc(Cl)cc2)n1)NCc1ccccn1	54
Cc1nc(-n2nc(-c3cccs3)cc2NC(=O)c2cc3ccccc3o2)[nH]c(=O)c1C	64
C=Cc1ccc(CSc2nccn3nc(-c4ccc(F)cc4)cc23)cc1	34*
COC(=O)Cn1c(=NC(=O)c2ccc(OC)cc2)sc2cc(NC(C)=O)ccc21	74
CCC(CC)COC(=O)C(C#N)c1nc2ccccc2nc1N1CCCCC1 (configuration not stated)	48
C[C@H](CCC(=O)O)[C@H]1CCC2C3C(CC[C@@]21C)[C@@]1(C)CC[C@@H](O)C[C@H]1C[C@@H]3O (some centres not stated)	63
COc1cc(CNc2cccc(F)c2)cc(OC)c1OC	60
Cc1sc(N=Cc2ccco2)c(C#N)c1C	-16*
O=C(OCC(O)CO)c1ccccc1Nc1ccnc2cc(Cl)ccc12 (configuration not stated)	-4*!
O=C(CS(=O)(=O)c1ccc(Cl)s1)Nc1ccccc1C(F)(F)F	67
COc1cccc2c1C(=O)c1c(O)c3c(c(O)c1C2=O)C[C@@](O)(C(=O)CO)C[C@@H]3O[C@H]1C[C@H](N)[C@@H](O)[C@H](C)O1	-10*
SMILES	RMI FANCM FP
S=c1[nH]nc2ccccn12	56
Cc1ccc(-n2ncc3c(=O)[nH]c(-n4nc(C)cc4NC(=O)Cc4cccc5ccccc45)nc32)cc1	39
O=C(Nc1cc2c3c(c1)CC(=O)N3CCC2)c1ccccc1[N+](=O)[O-]	52
CC(=O)N1CCc2ccc(NC(=O)c3cccc4ccccc34)cc2C1	68
COc1ccc(-c2csc(=Nc3ccccc3)n2/N=C\c2ccccc2)cc1OC	106
O=C1C(NS(=O)(=O)c2ccccc2)=CC(=NS(=O)(=O)c2ccc(F)cc2)c2ccccc21	58
CCNc1nc(SCc2ccc([N+](=O)[O-])cc2)nc2sc3c(c12)CCC(C)C3 (configuration not stated)	56
CC(/C=C1\SC(=O)N(CC(=O)Nc2ccc(O)cc2)C1=O)=C\c1ccccc1	54
CC(=O)Nc1ccc(NC(=O)CSc2ccc(S(=O)(=O)C(F)(F)F)cc2[N+](=O)[O-])cc1	66
Cn1c(=O)c2nc(SCC(=O)Nc3cc(C(F)(F)F)cc(C(F)(F)F)c3)n(C)c2n(C)c1=O	52
Fc1ccc(-c2nc(=S)c3c([nH]2)Oc2ccc(Br)cc2C3)cc1	26*
CC(C)N1CCc2c(sc(NC(=O)c3ccn(C)n3)c2C(N)=O)C1	74
O=C(Cc1csc(SCc2ccc(Br)cc2)n1)Nc1nccs1	21*
O=C(NN1C(=O)/C(=C\C=C\c2ccco2)SC1=S)c1ccc([N+](=O)[O-])cc1	21*
COc1ccc(S(=O)(=O)NCc2ccco2)cc1C(=O)O	1*
O=C(Nc1cccc2c1CCCC2)c1cnc2n(c1=O)CCS2	64
CC1CCN(C(=O)CN2CCN(Cc3nc(-c4ccc(F)cc4)cs3)CC2)CC1	60
NS(=O)(=O)c1ccc(NC(=O)CSCC(=O)O)cc1	54
CC1(C)COc2ccc(N)cc2NC1=O	37*
CCN1CCCc2cc(CCNC(=O)c3ccc(Br)o3)ccc21	48
CCOC(=O)OCCN1C(=O)c2cccc3c(Br)ccc(c23)C1=O	59
COc1ccc(S(=O)(=O)NCC(c2ccc(N(C)C)cc2)N2CCc3ccccc3C2)cc1OC (configuration not stated)	55
C=CCn1c(N)c(S(=O)(=O)c2ccc(Cl)cc2)c2nc3ccccc3nc21	68
O=C1NC(=S)/C(=C/c2cccnc2)S1	-19*
NC(=O)CSc1ncc(CO)n1Cc1ccc(F)cc1	66
SMILES	RMI FANCM FP
Oc1c(Br)cc(Br)cc1C=Nc1ccccc1F	-4*
Nc1ccc2c(c1)N(C(=O)c1cccs1)CC2	68
C(=N/Nc1nc2ccccc2s1)/c1ccco1	61
Cc1nc(-n2nc(-c3ccco3)cc2NC(=O)COc2ccc(Cl)cc2)[nH]c(=O)c1C	57
c1cc2n(c1)CCNC2c1ccncc1 (configuration not stated)	62
COc1ccc(CC(=O)Nc2sc3c(c2-c2nc4ccccc4s2)CCN(C(C)C)C3)cc1	55
CC(C)(C)c1ccc(-n2cccc2)c([N+](=O)[O-])c1	48
N#C/C(=C/C1=Cc2ccccc2OC1)c1nc2ccccc2s1	-59
COc1ccc(CCS(=O)(=O)Nc2ccc3c(c2)CCC(=O)N3Cc2ccccc2)cc1	72
O=C(Nc1c(F)cccc1F)N1CCn2cccc2C1c1cccnc1 (configuration not stated)	53
NC(=O)c1c(NC(=O)CS(=O)(=O)c2ccccc2)sc2c1CCN(Cc1ccccc1)C2	21*
Cc1c2n(c3ccccc13)CC/C2=N/O	58
Cc1cc(-c2ccccc2)nc(SCC(=O)Nc2cccc(C(F)(F)F)c2)n1	59
O=c1cc(O)c2cc(Cl)ccc2o1	57
COc1ccc(CN2CCN(C(c3ccc(F)cc3)c3ccc(F)cc3)CC2)c(OC)c1OC	65
COc1ccc(-c2cc(-c3ccc(Cl)cc3)nc3sc(C(=O)N4CCOCC4)c(N)c23)cc1	-18*
O=C(CCS(=O)(=O)c1ccc(Cl)cc1)Nc1nnc(-c2ccc(F)cc2)o1	34*
Cc1cc(=O)[nH]c(-n2nc(C)cc2NC(=O)c2cc(C)oc2C)n1	69
O=C(Cc1csc(Nc2cccc(C(F)(F)F)c2)n1)NCc1ccccn1	44
Cc1ccc(N2CC(c3nc(-c4cccc(Cl)c4)no3)CC2=O)cc1 (configuration not stated)	93
COC(=O)Cn1cnc(-c2ccc(F)cc2)cc1=O	62
COCCN1CCCc2ccc(NS(=O)(=O)c3cc(Cl)ccc3C)cc21	64
CCc1nnc(-c2ccc(NC(=O)c3cc4ccccc4o3)cc2)o1	59
CN(C)CCCN(C(=O)CCSc1ccccc1)c1nc2ccccc2s1	70
CCOC(=O)CNC(c1ccccc1)c1cc(Br)ccc1NC(=O)c1ccccc1 (configuration not stated)	62
Cc1cc(N2CCCC2)nc(Nc2ccc(NS(=O)(=O)c3ccc(I)cc3)cc2)n1	69
CC1(C)CC2C1CCC1(C)OC1CCC2(C)O (configuration not stated)	67

Screening results: PubChem, Small Molecule Screening Facility, UW Madison
